Here are results for 22 compounds from the supplement of paper PMC10037445.

Experiment [1] concerns RAW-Dual. Nature of the experiment: NF-kB SEAP reporter activity, fold change vs agonist alone; higher = enhanced NF-kB activity. The note with it: library stock concentration (final ~1000-fold dilution): 10 mM. Summed up:
(§1)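 Supernatant from RAW-Dual macrophages was read after 20 hours for IRF by QuantiLuc luminescence and for NF-κB by QuantiBlue absorbance at 620 nm. The cells (50,000 cells/well in DMEM, 384-well plates, 37 °C, 5% CO2) had received 50 nL of library stock by pin tool and, 1 h later, a PRR agonist. Reporter activity is expressed relative to agonist-alone wells as fold change, and wells were flagged cytotoxic if IncuCyte confluency was under 70% of agonist controls in both mask sets.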

Experiment [2] concerns RAW-Dual. As to the kind of experiment: NF-kB SEAP reporter activity, fold change vs agonist alone; cytotoxicity flag (confluency mask): cytotoxic (confluency <70% of control); higher = enhanced NF-kB activity. Summed up:
as §1

Experiment [3] deals with RAW-Dual. Nature of the experiment: NF-kB SEAP reporter activity, fold change vs agonist alone; cytotoxicity flag (confluency mask): not cytotoxic; higher = enhanced NF-kB activity. Summed up: as §1
Setting [4] is: cytotoxicity flag (confluency mask): cytotoxic (confluency <70% of control), agonist: Imiquimod (TLR7) […].
Setting [5] is: cytotoxicity flag (confluency mask): cytotoxic (confluency <70% of control), agonist: MPLA (TLR4) […].
[6] abbreviates: agonist: ODN 1826 (TLR9) 0.5 ug/mL.
Where [7] appears, read: agonist: Pam2CSK4 (TLR2/6) 0.1 ug/mL.
[8] abbreviates: agonist: Pam3CSK4 (TLR2/1) 0.1 ug/mL.
[9] abbreviates: cytotoxicity flag (confluency mask): not cytotoxic, agonist: Imiquimod (TLR7) […].
The mark [10] stands for this setting: cytotoxicity flag (confluency mask): not cytotoxic, agonist: MPLA (TLR4) […].

Structures are written as SMILES. In all, about 2,900 compounds were measured (“NF-kB SEAP reporter activity, fold change vs agonist alone”: median about 0.99, highest 2% from about 2.6 on). This is one part of a sample in which the highest values are shown more often than they occur.

As for `NS(=O)(=O)OC[C@H]1C[C@@H](Nc2ccnc3cc(-c4cccc(SC(F)(F)F)c4)nn23)[C@H](O)[C@@H]1O`, the entries for the “NF-kB SEAP reporter activity” value in the experiment with RAW-Dual [1] (setting [4]) and in the experiment on RAW-Dual [1] (setting [5]) were 0.145 and 0.255, respectively.

Consider `NS(=O)(=O)OC[C@H]1C[C@@H](Nc2ccnc3cc(-c4cccc(SC(F)(F)F)c4)nn23)[C@H](O)[C@@H]1O` (library stock concentration (final ~1000-fold dilution): 10 mM), for which the “NF-kB SEAP reporter activity” value in the experiment with RAW-Dual [2] (agonist: LPS (TLR4) 0.1 ug/mL) was 0.308; in the experiment on RAW-Dual [2] (setting [6]), 0.19; in the experiment on RAW-Dual [2] (setting [7]) it was 0.0814; in the experiment on RAW-Dual [2] (setting [8]) it was 0.152.

As for `CCNC(=O)[C@]12CCC(C)(C)C[C@H]1[C@H]1C(=O)C=C3[C@@]4(C)C=C(C#N)C(=O)C(C)(C)[C@@H]4CC[C@@]3(C)[C@]1(C)CC2`, the “NF-kB SEAP reporter activity” value in the experiment with RAW-Dual [1] (setting [9]) came out at 0.15; in the experiment with RAW-Dual [1] (setting [10]) it was 0.256.

On to `CCNC(=O)[C@]12CCC(C)(C)C[C@H]1[C@H]1C(=O)C=C3[C@@]4(C)C=C(C#N)C(=O)C(C)(C)[C@@H]4CC[C@@]3(C)[C@]1(C)CC2` (library stock concentration (final ~1000-fold dilution): 10 mM), for which the “NF-kB SEAP reporter activity” value in the experiment on RAW-Dual [3] (agonist: LPS (TLR4) 0.1 ug/mL) is 0.324; with RAW-Dual [3] (setting [6]), 0.193; with RAW-Dual [3] (setting [7]) it was 0.0804; in the experiment with RAW-Dual [3] (setting [8]), 0.173.

Turning to `CC(O)C(=O)O.CN1CCN(c2ccc3nc(-c4c(N)c5c(F)cccc5[nH]c4=O)[nH]c3c2)CC1`, the results for the “NF-kB SEAP reporter activity” value in the experiment on RAW-Dual [1] (setting [4]) and with RAW-Dual [1] (setting [5]) were 0.335 and 0.591, respectively.

As for `CC(O)C(=O)O.CN1CCN(c2ccc3nc(-c4c(N)c5c(F)cccc5[nH]c4=O)[nH]c3c2)CC1` (library stock concentration (final ~1000-fold dilution): 10 mM), the “NF-kB SEAP reporter activity” value amounted to 0.341 in the experiment on RAW-Dual [2] (agonist: LPS (TLR4) 0.1 ug/mL), 0.18 in the experiment with RAW-Dual [2] (setting [6]), 0.15 in the experiment on RAW-Dual [2] (setting [7]) and 0.219 in the experiment with RAW-Dual [2] (setting [8]).

As for `C=C(CC(=O)OCCCCCCCC)C(=O)O` (library stock concentration (final ~1000-fold dilution): 10 mM), the “NF-kB SEAP reporter activity” value was 0.76 in the experiment with RAW-Dual [3] (agonist: LPS (TLR4) 0.1 ug/mL), 0.641 in the experiment on RAW-Dual [3] (setting [6]), 0.455 with RAW-Dual [3] (setting [7]) and 0.645 in the experiment on RAW-Dual [3] (setting [8]).

Consider `C=C(CC(=O)OCCCCCCCC)C(=O)O`, for which the “NF-kB SEAP reporter activity” value came out at 0.711 in the experiment with RAW-Dual [1] (setting [9]) and 0.955 in the experiment with RAW-Dual [1] (setting [10]).

Turning to `NCC(O)(c1ccc(Cl)cc1)c1ccc(-c2cn[nH]c2)cc1` (stereo not given) (library stock concentration (final ~1000-fold dilution): 10 mM), the “NF-kB SEAP reporter activity” value with RAW-Dual [3] (agonist: LPS (TLR4) 0.1 ug/mL) was 0.342; in the experiment on RAW-Dual [3] (setting [6]) it was 0.435; with RAW-Dual [3] (setting [7]), 0.236; with RAW-Dual [3] (setting [8]), 0.327.

In the case of `NCC(O)(c1ccc(Cl)cc1)c1ccc(-c2cn[nH]c2)cc1` (stereo not given), the “NF-kB SEAP reporter activity” value with RAW-Dual [1] (setting [9]) amounted to 0.966; in the experiment with RAW-Dual [1] (setting [10]), 0.527.

As for `CN1C(=N)NC(C)(c2cc(NC(=O)c3ccc(F)cn3)ccc2F)CS1(=O)=O.O=C(O)C(F)(F)F` (stereo not given) (library stock concentration (final ~1000-fold dilution): 10 mM), the “NF-kB SEAP reporter activity” value was 0.826 with RAW-Dual [3] (agonist: LPS (TLR4) 0.1 ug/mL), 0.731 in the experiment with RAW-Dual [3] (setting [6]), 0.823 in the experiment on RAW-Dual [3] (setting [7]) and 0.856 in the experiment with RAW-Dual [3] (setting [8]).

Consider `CN1C(=N)NC(C)(c2cc(NC(=O)c3ccc(F)cn3)ccc2F)CS1(=O)=O.O=C(O)C(F)(F)F` (stereo not given), for which the “NF-kB SEAP reporter activity” value in the experiment on RAW-Dual [1] (setting [9]) came out at 0.873; with RAW-Dual [1] (setting [10]) it was 0.781.

For `O=C(OCC1OC(OC(=O)c2cc(O)c(O)c(OC(=O)c3cc(O)c(O)c(O)c3)c2)C(OC(=O)c2cc(O)c(O)c(OC(=O)c3cc(O)c(O)c(O)c3)c2)C(OC(=O)c2cc(O)c(O)c(OC(=O)c3cc(O)c(O)c(O)c3)c2)C1OC(=O)c1cc(O)c(O)c(OC(=O)c2cc(O)c(O)c(O)c2)c1)c1cc(O)c(O)c(OC(=O)c2cc(O)c(O)c(O)c2)c1` (stereo not given), the entries for the “NF-kB SEAP reporter activity” value in the experiment with RAW-Dual [1] (setting [9]) and in the experiment with RAW-Dual [1] (setting [10]) were 0.144 and 0.319, respectively.

Regarding `O=C(OCC1OC(OC(=O)c2cc(O)c(O)c(OC(=O)c3cc(O)c(O)c(O)c3)c2)C(OC(=O)c2cc(O)c(O)c(OC(=O)c3cc(O)c(O)c(O)c3)c2)C(OC(=O)c2cc(O)c(O)c(OC(=O)c3cc(O)c(O)c(O)c3)c2)C1OC(=O)c1cc(O)c(O)c(OC(=O)c2cc(O)c(O)c(O)c2)c1)c1cc(O)c(O)c(OC(=O)c2cc(O)c(O)c(O)c2)c1` (stereo not given) (library stock concentration (final ~1000-fold dilution): 10 mM), the “NF-kB SEAP reporter activity” value in the experiment with RAW-Dual [3] (agonist: LPS (TLR4) 0.1 ug/mL) is 1.25; in the experiment on RAW-Dual [3] (setting [6]) it was 0.116; in the experiment with RAW-Dual [3] (setting [7]), 1.04; in the experiment on RAW-Dual [3] (setting [8]), 0.185.

In the case of `C=CC1CC1(NC(=O)C1CC(Oc2ncc(OC)c3ccc(Cl)cc23)CN1C(=O)C(NC(=O)OC(C)(C)C)C(C)(C)C)C(=O)NS(=O)(=O)C1CC1` (stereo not given) (library stock concentration (final ~1000-fold dilution): 10 mM), the “NF-kB SEAP reporter activity” value with RAW-Dual [2] (agonist: LPS (TLR4) 0.1 ug/mL) amounted to 1.1; with RAW-Dual [2] (setting [6]), 0.915; in the experiment on RAW-Dual [2] (setting [7]), 0.518; in the experiment on RAW-Dual [2] (setting [8]), 0.508.

In the case of `C=CC1CC1(NC(=O)C1CC(Oc2ncc(OC)c3ccc(Cl)cc23)CN1C(=O)C(NC(=O)OC(C)(C)C)C(C)(C)C)C(=O)NS(=O)(=O)C1CC1` (stereo not given), the “NF-kB SEAP reporter activity” value in the experiment on RAW-Dual [1] (setting [5]) was found to be 1.06.

`Cc1cc(Nc2cc(N3CCN(C)CC3)nc(/C=C/c3ccccc3)n2)n[nH]1.O=C(O)C(O)C(O)C(=O)O` (library stock concentration (final ~1000-fold dilution): 10 mM): the “NF-kB SEAP reporter activity” value with RAW-Dual [3] (agonist: LPS (TLR4) 0.1 ug/mL) was 0.407; with RAW-Dual [3] (setting [6]), 0.191; in the experiment with RAW-Dual [3] (setting [7]) it was 0.297; in the experiment with RAW-Dual [3] (setting [8]), 0.279.

`Cc1cc(Nc2cc(N3CCN(C)CC3)nc(/C=C/c3ccccc3)n2)n[nH]1.O=C(O)C(O)C(O)C(=O)O`: the “NF-kB SEAP reporter activity” value with RAW-Dual [1] (setting [9]) was determined as 0.89; in the experiment on RAW-Dual [1] (setting [10]), 0.85.

As for `CNC(C)C(=O)NC(C(=O)N1CCCC1c1nc(C(=O)c2ccc(F)cc2)cs1)C1CCCCC1` (stereo not given), the “NF-kB SEAP reporter activity” value was 1.16 in the experiment with RAW-Dual [1] (setting [4]) and 0.714 in the experiment on RAW-Dual [1] (setting [5]).

With `CNC(C)C(=O)NC(C(=O)N1CCCC1c1nc(C(=O)c2ccc(F)cc2)cs1)C1CCCCC1` (stereo not given) (library stock concentration (final ~1000-fold dilution): 10 mM), the “NF-kB SEAP reporter activity” value in the experiment on RAW-Dual [2] (agonist: LPS (TLR4) 0.1 ug/mL) is 0.436; in the experiment on RAW-Dual [2] (setting [6]), 0.764; in the experiment with RAW-Dual [2] (setting [7]), 0.902; with RAW-Dual [2] (setting [8]) it was 0.517.

As to `O=c1cc(-c2ccc(O)cc2)oc2cccc(O)c12`, the “NF-kB SEAP reporter activity” value in the experiment on RAW-Dual [1] (setting [9]) was determined as 1.07; with RAW-Dual [1] (setting [10]), 1.37.

With `O=c1cc(-c2ccc(O)cc2)oc2cccc(O)c12` (library stock concentration (final ~1000-fold dilution): 10 mM), the “NF-kB SEAP reporter activity” value with RAW-Dual [3] (agonist: LPS (TLR4) 0.1 ug/mL) turned out to be 1.55; with RAW-Dual [3] (setting [6]), 1.15; with RAW-Dual [3] (setting [7]) it was 1.09; in the experiment with RAW-Dual [3] (setting [8]) it was 1.82.
